# Hits are enriched below; roughly 7.8% of the tested compounds scored in any of these assays.
# HCV inh = qHTS Assay for Inhibitors of Hepatitis C Virus (HCV) | AID 651820, 2012 | Potency, µM (series often up to 41.8 µM), inactives show top-dose activity change, negative = inhibition, hits mostly inhibitors | Huh7.5.1 HCVcc-Cre infection, luciferase reporter, 44 h | hit rate 3.4% among 340,000; active = well fitted inhibition curve with a large enough effect; inconclusive = small, poorly fitted or top-dose-only effect, or another doubt; inactive = no such curve, though single readings can be large or run the other way; also: potency is read from the fitted curve at half-maximal effect
#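 HCVcc-Cre virus at an moi near 0.5 was added right after compound to cells cultured 4 h from seeding (1,000 cells/well). Luciferase activity was determined 44 h later, 15 min after substrate addition at RT.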
# VACV mCherry inh = qHTS for Stage-Specific Inhibitors of Vaccinia Orthopoxvirus: mCherry Reporter Primary qHTS. hit rate 0.63% among 310,000. Vaccinia virus mCherry reporter infection, fluorescence. Potency, µM (titrated, usually from 36.5 µM), for inactives: at the highest dose activity change, negative = inhibition, usual class: inhibitors; calls by dose curve; tested in A549 cells; also: potency is read from the fitted curve at half-maximal effect; nearly all actives have a fitted effect of over 35% in size
# HCMV antiviral = qHTS Assay for inhibitors of the human cytomegalovirus (HCMV); HFF cells, HCMV-luciferase reporter, 72 h; hits give low values; AID 1259415, 2018; activity change, negative = inhibition, % at 57.5 µM; hit rate 4.5% among 410,000; in the data active = activity change below about -60%; inconclusive = no clear call, values can overlap the other calls; inactive = above about -39%
#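 Cell-based, HFFs, 1000 cells/well, 16 h 37C; cpds in DMSO + HCMV-luc, MOI 1 PFU/cell; 72 h 37C; OneGlo luminescence after 5 min RT; norm. to buffer vs Salinomycin 10uM.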
# MARV entry inh = qHTS for inhibitors of binding or entry into cells for Marburg Virus | Marburg virus pseudotyped entry inhibition, cell reporter | Potency, µM (top dose mostly 37.8 µM), for inactives: top-dose activity change, negative = inhibition, hits mostly inhibitors | hit rate 1.8% among 300,000 | AID 540276, 2011; calls by dose curve; tested in HEK293 cells; also: potency is read from the fitted curve at half-maximal effect
# Vaccinia Venus = qHTS for Stage-Specific Inhibitors of Vaccinia Orthopoxvirus: Venus Reporter Primary qHTS | Potency, µM (top dose mostly 36.5 µM), without a hit: at the top dose activity change, negative = inhibition, hits mostly inhibitors | Vaccinia virus Venus reporter expression, fluorescence | hit rate 0.46% among 330,000; calls by dose curve; tested in A549 cells; also: potency is read from the fitted curve at half-maximal effect; nearly all actives have a fitted effect of over 30% in size
# Lassa entry inh = qHTS for Inhibitors of binding or entry into cells for Lassa Virus; Lassa virus pseudotype entry inhibition, cell reporter; Potency, µM (highest dose often 37.9 µM), inactives show top-dose activity change, negative = inhibition, hits mostly inhibitors; hit rate 1.2% among 300,000; AID 540256, 2011; calls by dose curve; tested in HEK293 cells; also: potency is read from the fitted curve at half-maximal effect; nearly all actives have a fitted effect of over 50% in size
# * marks the source's active call; other numbers are inactive results; i = inactive; ? = inconclusive; · = not tested or not shown; + = active, no number; [ ] = remark or other dose. % is scaled to controls: 0 for no effect and ±100 for the full control effect.
SMILES,HCV inh,VACV mCherry inh,HCMV antiviral,MARV entry inh,Vaccinia Venus,Lassa entry inh
CCCCn1c(SCc2ccc(C(=O)OC)o2)nc2cc(S(N)(=O)=O)ccc21,2.5µM*,-16%,-39,-37%,-23%,?
COc1ccc(-c2nc3ccccc3s2)cc1NC(=O)c1ccc(F)cc1,·,?,50,-4%[46.1 µM],?,1%[46.1 µM]
Cc1ccc(-n2nc(CO)c(C(=O)NC(C)c3ccccc3)n2)cc1C (stereo not given),·,-10%,-63*,-4%[46.1 µM],-23%,?
O=C(CN1CCCN(Cc2ccc(F)cc2)S1(=O)=O)NC1CCCC1,-5%,i[7.34 µM],-15,·,-9%[7.34 µM],·
CC1CC(C)CN(CCCNC(=O)CCC(=O)N2CCOc3ccccc32)C1 (stereo not given),2%,-23%,-65*,·,-7%,·
COc1c2c(cc3oc(=O)ccc13)OC(C)(C)C=C2,?,19%,22,·,-8%,·
CCOC(=O)C(NC(=O)CCl)(Nc1sc(C)c(CC)c1C#N)C(F)(F)F (stereo not given),?,10µM*,?,-41%,?,?
CCCCCCC[n+]1ccc(/C=C/c2c[nH]c3ccccc23)cc1,·,-24%,·,·,60%,·
CN(C)CCNC(=O)C(=O)NCC1OCCN1S(=O)(=O)c1ccc(F)cc1 (stereo not given),·,i,13,·,-2%,·
O=C(CCNNC(=O)c1ccncc1)NCc1ccccc1,14%[8.37 µM],-13%,-103*,?,-10%,?
O=C(N/N=C1\CC(c2ccccc2)Oc2ccccc21)c1cccnc1 (stereo not given),-29%,-4%,-83*,-23%,-21%,?
O=C(C[n+]1csc2ccccc21)c1cccc([N+](=O)[O-])c1,·,-13%,·,·,-8%,·
CCCCNC(=O)N[C@H]1CC[C@@]23CCCN2C(=O)CCC[C@H]3C1Cc1ccccc1 (stereo not given in full),·,·,-6,·,·,·
CCN(CC)Cc1ccc(NC(=O)c2sc3cc(Cl)ccc3c2Cl)cc1,?,?,-104*,?,?,?
CC(C)NC(=O)OC[C@@H]1CSCCS(=O)(=O)N1,·,·,-8,·,·,?
C=C1C(=O)O[C@H]2C[C@H]1[C@@H](OC(C)=O)C/C(C)=C/CC/C(C)=C\CC[C@]2(C)O,10µM*,10µM*,-103*,·,10µM*,·
COC(=O)c1sccc1NC(=O)c1cc(-c2cc(C)ccc2C)nc2ccccc12,-21%,i,76,-29%,-10%,-2%
N#Cc1cc(-c2ccc(Cl)cc2)cn(Cc2c(Cl)cccc2Cl)c1=O,4%,·,-89*,-1%,·,-3%
Cc1ccc(-c2cc(-c3ccc(C)cc3)[n+](-c3ccccc3)c(-c3ccc(C)cc3)c2)cc1,25µM*,?,·,·,3.5µM*,·
Cc1nn(S(=O)(=O)c2cccc([N+](=O)[O-])c2)c(C)c1Br,?,8%,-5,-16%[46.1 µM],6%,-12%
Cc1ccc(C)c(NS(=O)(=O)c2cc(C(=O)Nc3ccccc3-c3ccccc3)ccc2C)c1,?,·,-34,?,·,?
COC(=O)c1sc2cc([N+](=O)[O-])cc(SCC(C)C)c2c1N,-22%,-19%,-64*,17%,-18%,-19%
CC(C)C(O)c1ccc2c(c1)CN(C(=O)c1ccccc1-n1cccn1)CCO2 (stereo not given),·,-9%,·,·,2%,·
CC(C)(C)c1ccc(C(=O)N2CCC3(CC2)CC3C(=O)NCCc2ccccn2)cc1 (stereo not given),·,-15%,·,·,-8%,·
COc1cccc(CNC(=O)c2c(OC)cc(=O)n3c2CCN(C(=O)c2ccc(Cl)cc2)CC3)c1,·,i,·,·,0%,·
SMILES,HCV inh,VACV mCherry inh,HCMV antiviral,MARV entry inh,Vaccinia Venus,Lassa entry inh
CC(C)Cn1c(N)c(C(=O)COC(=O)c2ccccc2F)c(=O)n(C)c1=O,11µM*,-14%,-21,-1%[46.1 µM],-3%,-25%[46.1 µM]
O=C(Cc1cccs1)NCCSc1c(-c2ccc(Cl)cc2)[nH]c2ccccc12,13µM*,11µM*,?,?,13µM*,16µM*
Cc1[nH]c2c(C)cccc2c1CCNC(=O)c1ccc2c(c1[N+](=O)[O-])C(=O)c1ccccc1C2=O,?,-2%,?,?,89%,?
COc1ccc(C(CCN2CCOCC2)c2c(OC)cc(OC)c3c(-c4ccccc4)cc(=O)oc23)cc1 (stereo not given),32µM*,-27%,-27,·,?,·
COc1cc(OC)c2ccc(=O)oc2c1C(CCN1CCOCC1)c1ccc2c(c1)OCO2 (stereo not given),2%,i,15,·,-23%,·
CN(C)CCCNC(=O)C(=O)NCC(c1ccc2c(c1)OCO2)N1CCOCC1 (stereo not given),·,-1%,66,·,3%,0%[46.1 µM]
Nc1nonc1-n1nnc(C(=O)N/N=C/c2ccc(F)cc2)c1-c1cccs1,-11%,-15%,+,-17%[46.1 µM],-8%,-6%[46.1 µM]
CC(=O)C1=C(C)N(Cc2ccccc2)C(=O)N[C@@H]1c1cccc(C(F)(F)F)c1,-13%,-6%,-3,?,-15%,-2%
CCN(CC)S(=O)(=O)c1ccc(C(=O)Nc2cc(C)cc(C)c2)cc1,-30%,-24%,-39,?,-17%,?
COc1ccc(S(=O)(=O)N2CCN(CCc3ccccc3)CC2)cc1,?,i,-21,4%[46.1 µM],-2%,-2%[46.1 µM]
CC1=C(C(=O)Nc2ccccc2)C(c2ccncc2)n2nnnc2N1 (stereo not given),8%,·,-20,?,·,-2%
C=CCNC(=S)NNC(=O)c1ccncc1,14%,i,-64*,·,-14%,·
O=C(Cc1ccccc1)Nc1nc(-c2cccc([N+](=O)[O-])c2)cs1,5%,-12%,-8,-12%,-2%,-4%
Cc1cc(C(=O)COc2cccnc2[N+](=O)[O-])c(C)n1Cc1cccs1,?,?,15,?,-21%,?
Cc1ccc2onc(CC(=O)N(C)c3ccccc3)c2c1,·,0%,-5,·,-3%,-27%[46.1 µM]
O=S1(=O)N(CCN2CC=C(c3c[nH]c4cc(F)ccc34)CC2)c2cccc3c2N1CCC3,?,i,-80*,?,-12%,?
CCOC(=O)/C=C1\CN(Cc2cc(OC)c(OC)c(OC)c2)S(=O)(=O)c2ccc(C(F)(F)F)cc21,?,-26%,?,·,?,·
CCCNC(=O)c1cc(C2CCCCN2C(=O)c2ccc(C(C)C)cc2)on1 (stereo not given),·,-13%,27,·,-16%,·
C=C(C)COc1ccc(-c2n[nH]c(C)c2-c2ccc(OC)cc2)c(O)c1,?,·,-106*,?,10µM*,?

# High-throughput results deposited in PubChem by National Center for Advancing Translational Sciences (NCATS).
